HTR2A ag – mouse HTR2A agonism via beta-arrestin recruitment; P35363; CHO-K1 mHTR2A beta-arrestin complementation, luminescence; percent of 30 µM serotonin response; activation, % at 7.6 µM; hit rate 0.66% among 360,000; AID 624169;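 active = activation above a run cutoff, the mean activation of all tested compounds plus 3 SD, cut at about 14% in these data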;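 note: 0% = plate median of compound wells and 100% = 30 µM serotonin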
HTR5A ag – counter-screen for OPRM1-OPRD1 agonists: human HTR5A agonism. P47898. HTR5A agonist assay, luminescence, cell-based. activation, % at 9.3 µM. hit rate 0.61% among 340,000. AID 504692; in the data active = activation mostly above about 9.5%, no sharp cut-off; inactive = mostly below about 7.6%;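 note: 0% = cells with vehicle only and 100% = reference agonist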
HTR5A inv ctr – HTR5A inverse agonism, opioid heterodimer counter-screen; HTR5A cell line, luminescence; P47898; inhibition, % at 9.3 µM; hit rate 0.083% among 340,000; in the data active = inhibition mostly above about 23%, no sharp cut-off; inactive = mostly below about 18%;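 note: 0% = cells with DMSO and 100% = no-cell wells with DMSO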
OPRM1-OPRD1 inv – inverse agonist of human OPRM1-OPRD1 heterodimerization; P35372+P41143; cell-based MOR-DOR heterodimer luminescence, inverse agonism; inhibition, % at 9.3 µM; hit rate 0.21% among 340,000; AID 504357; in the data active = inhibition above about 22%, passing the limit was not always enough;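 note: 0% = cells with DMSO and 100% = wells without cells with DMSO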
Target sequence (P35372 whole entry, looked up): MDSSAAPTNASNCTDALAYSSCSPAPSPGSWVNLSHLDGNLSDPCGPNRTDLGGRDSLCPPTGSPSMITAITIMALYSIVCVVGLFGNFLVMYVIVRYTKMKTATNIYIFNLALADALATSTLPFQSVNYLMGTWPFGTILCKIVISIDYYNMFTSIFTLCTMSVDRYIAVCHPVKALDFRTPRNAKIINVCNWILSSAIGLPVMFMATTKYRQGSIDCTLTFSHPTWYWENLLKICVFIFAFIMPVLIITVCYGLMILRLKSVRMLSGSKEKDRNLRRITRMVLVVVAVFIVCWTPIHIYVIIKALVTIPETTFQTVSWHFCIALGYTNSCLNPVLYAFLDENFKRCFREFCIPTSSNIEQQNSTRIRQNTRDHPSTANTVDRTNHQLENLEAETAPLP
Target sequence (P41143 whole entry, looked up): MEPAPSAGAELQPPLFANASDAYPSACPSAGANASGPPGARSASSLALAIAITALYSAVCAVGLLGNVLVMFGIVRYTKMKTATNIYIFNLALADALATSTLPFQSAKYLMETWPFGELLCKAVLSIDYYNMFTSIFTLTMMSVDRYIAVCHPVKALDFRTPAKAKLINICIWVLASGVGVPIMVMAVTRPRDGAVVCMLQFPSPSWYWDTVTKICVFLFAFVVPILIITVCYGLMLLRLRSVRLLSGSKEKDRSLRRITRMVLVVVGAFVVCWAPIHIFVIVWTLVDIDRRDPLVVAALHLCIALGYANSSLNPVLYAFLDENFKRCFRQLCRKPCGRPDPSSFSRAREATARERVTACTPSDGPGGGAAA
MOR-DOR ag – agonists of human mu-delta opioid receptor heterodimerization; cells, OPRM1-OPRD1 heterodimerization, luminescence; activation, % at 9.3 µM; hit rate 0.3% among 340,000;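 note: 0% = vehicle-treated cells and 100% = reference agonist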
MOR-DOR ag conf – confirmation of human OPRM1-OPRD1 heterodimerization agonists. cells, MOR-DOR heterodimerization, luminescence complementation. shares compounds with MOR-DOR ag. activation, % at 9.3 µM. hit rate 45% among 830;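 note: 0% = vehicle-treated cells and 100% = reference agonist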
HTR5A ag counter – counter-screen for OPRM1-OPRD1 agonists: human HTR5A agonism; activation, % at 9.3 µM; AID 504905; hit rate 8% among 830; HTR5A agonist counterscreen, cell luminescence; shares compounds with MOR-DOR ag; in the data active = activation above about 17%;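 note: 0% = vehicle-treated cells and 100% = reference agonist response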
An asterisk follows results filed as active; i = inactive; . = no result shown. In the library only some 1.6% were active in any assay of this set; here they are far more common. Cut-off read from the data, not from the text of the source, unless noted: active = activation above about 18%; inactive = the rest.

SMILES | HTR2A ag | HTR5A ag | HTR5A inv ctr | OPRM1-OPRD1 inv | MOR-DOR ag | MOR-DOR ag conf | HTR5A ag counter
CCOc1ccc2nc(NC3=NC(C)(C)C=C(C)N3)nc(C)c2c1 | -9 | 0 | 0 | i | 158* | 1 | -1
N/C(=N/OC(=O)c1cccc([N+](=O)[O-])c1)c1cccc([N+](=O)[O-])c1 | 8 | 4 | -10 | -47 | 10 | . | .
O=C(CSc1nc2nc3c(cc2c(=O)n1-c1ccccc1)CCCC3)Nc1ccccc1 | -2 | 4 | -13 | 14 | -2 | . | .
CC(C)(C)NC(=O)CN(Cc1cccs1)C(=O)c1csnn1 | 2 | -3 | -14 | 4 | -1 | . | .
Oc1ccccc1-c1nc(NCC2CCCO2)c2ccccc2n1 (stereo not drawn) | -1 | 4 | -11 | 5 | -1 | . | .
Cc1ccc(-c2csc3ncnc(-n4nnc5ccccc54)c23)cc1 | 1 | 9 | 0 | -122 | 23* | 2 | 0
CCC1Cc2[nH][nH]c(=O)c2C(CC)O1 (stereo not drawn) | -1 | . | . | . | . | . | .
O=C(Nc1cccc(S(=O)(=O)C(F)F)c1)c1ccc(S(=O)(=O)N2CCCCC2)cc1 | -1 | 0 | 0 | 4 | -1 | . | .
COc1ccc(CN(C(=O)c2ccco2)C2CCS(=O)(=O)C2)cc1 (stereo not drawn) | 2 | -7 | 17 | 12 | -2 | . | .
COCCN(CCOC)C(=O)CSc1ccc(S(=O)(=O)N2CCN(C)CC2)cn1 | -2 | -2 | 5 | -138 | 32* | 0 | 2
Cc1ccccc1Cn1c(O)c(N=NC(=S)Nc2ccccc2F)c2ccccc21 | -1 | 1 | 1 | -91 | 18* | 76* | 3
CC(C)[C@@H]1Cc2[nH][nH]c(=O)c2[C@H](c2ccc(F)cc2)O1 | -5 | . | . | . | . | . | .
NC(=O)c1cc(-c2csc(NCCc3ccccc3)n2)ccc1O | -2 | 0 | 1 | -102 | 19* | 20* | -1
CC1(C(=O)NS(=O)(=O)c2cccs2)CCN1C(=O)CC1CC1 (stereo not drawn) | 3 | . | . | . | . | . | .
CCOC(=O)c1c2c(n(-c3ccc(OC)cc3)c1C)C(=O)C(=O)c1ccccc1-2 | 11 | 10 | -40 | -97 | 20* | 15 | 1
COc1ccc2cc3cc(C(=O)Nc4cc(OC)c(OC)c(OC)c4)oc3nc2c1 | 6 | 1 | -36 | -122 | 20* | 21* | 6
O=C(COC(=O)CC1CCCC1)Nc1cccc(F)c1 | 4 | -3 | 7 | i | 323* | -2 | 0
COc1ccc(CCn2c(=S)[nH]c3cc(C(=O)NCc4ccco4)ccc3c2=O)cc1OC | 0 | -1 | -1 | -127 | 28* | 24* | 5
O=C(C[n+]1cc(-c2ccc(F)cc2)n2c1CCC2)Nc1nc(-c2ccc(F)cc2)cs1 | -1 | -3 | -5 | 11 | -2 | . | .
OCC[C@@H]1C[C@@H](O)[C@H](O)[C@]2(OCCc3ccccc32)O1 | -5 | -1 | 0 | 12 | -2 | . | .
NNc1ccc2nncn2n1 | 1 | -1 | -7 | -2 | 0 | . | .
CN1CCN(c2ccc(NC(=O)c3ccc(-c4ccccc4F)o3)cc2)CC1 | -2 | 4 | -38 | i | 158* | 249* | 7
CCCNC(=O)c1cc(C2CCCCN2C(=O)c2cc(C(C)(C)C)nn2C)on1 (stereo not drawn) | 5 | . | . | . | . | . | .
COc1cccc(N=c2oc3ccc(OC)cc3cc2-c2nc3ccccc3[nH]2)c1 | 1 | 4 | -30 | -102 | 19* | 26* | 8
N=C(N)SCc1cn(-c2ccccc2)nc1-c1ccc(Br)cc1 | -6 | 8 | -18 | -109 | 20* | 1 | 3
SMILES | HTR2A ag | HTR5A ag | HTR5A inv ctr | OPRM1-OPRD1 inv | MOR-DOR ag | MOR-DOR ag conf | HTR5A ag counter
COC(=O)CN1C(=O)COc2ccc(S(=O)(=O)N3CCCCC3)cc21 | 3 | . | . | . | . | . | .
COc1cccc(CC2(CO)CCCN(Cc3ccccc3-c3ccco3)C2)c1 (stereo not drawn) | 0 | -1 | -29 | i | 97* | 128* | 1
Cc1c2ccccc2c(C)c2c1ccc1ccccc12 | -1 | 7 | -24 | -100 | 19* | -2 | -2
Cc1cc(O)ccc1-c1ccc2nncn2c1 | 3 | . | . | . | . | . | .
CCCCCCCCCCOC(=O)Cn1c(COc2ccccc2C)[n+](C)c2ccccc21 | 10 | 13* | -48 | -134 | 28* | 35* | 14
COC(=O)c1ccccc1NC(=O)COC(=O)/C=C/c1ccco1 | 0 | -1 | 9 | -97 | 21* | 6 | 2
CCCCCCN1CCN(C2CN(Cc3cn(Cc4cccc(C(F)(F)F)c4)nn3)S(=O)(=O)C2)CC1 (stereo not drawn) | 0 | . | . | . | . | . | .
CC(c1ccon1)N(C)C(=O)c1cccc(OC2CCN(S(C)(=O)=O)CC2)c1 (stereo not drawn) | 0 | . | . | . | . | . | .
Cc1ccc(-n2cccn2)c(CN2CCC(CO)(CCc3ccccc3)CC2)c1 | -8 | -3 | 8 | -134 | 29* | 0 | -3
CCc1ccc(NC(=O)C2CCCN(S(=O)(=O)c3cnc[nH]3)C2)cc1 (stereo not drawn) | 3 | 3 | -13 | 15 | -3 | . | .
CN(C)C(CNC(=O)CCc1c[nH]c2ccccc12)c1ccccc1 (stereo not drawn) | -10 | 1 | -3 | i | 138* | 20* | 9
CCCCNC(=O)C1(C)CCCCN1Cc1ccc(OCc2ccccc2)cc1 (stereo not drawn) | -1 | . | . | . | . | . | .
CC(=O)Nc1ccc(NC(=O)C2CCCN(C(=O)c3ccc(Cl)cc3)C2)cc1 (stereo not drawn) | 0 | -2 | 6 | 14 | -3 | . | .
CCC1(C2C=COC=C2)NC(=O)NC1=O (stereo not drawn) | 5 | . | . | . | . | . | .
CN(C)C(CNC(=O)CCS(=O)(=O)c1ccccc1)c1ccccc1 (stereo not drawn) | 1 | -1 | 3 | -270 | 60* | 4 | 2
COc1cc(C(=O)O/N=C2/C=C(C)C(=O)C=C2C)cc(OC)c1OC | -2 | -2 | 10 | 7 | -1 | . | .
CC1(C(=O)Nc2ccc3c(c2)OCCO3)CCC(=O)N1CCOc1ccccc1 (stereo not drawn) | 5 | . | . | . | . | . | .
CCN(CC)C(=O)C1=C(C)N(Cc2ccc(C(C)(C)C)cc2)C(=O)C(CC(=O)NCC2CCCCC2)C1 (stereo not drawn) | 0 | . | . | . | . | . | .
CN(C)CCCN(C(=O)c1ccc(S(=O)(=O)N(C)Cc2ccccc2)cc1)c1nc2c(F)cccc2s1 | 2 | 0 | 3 | -244 | 47* | 108* | -3
CC(=O)c1ccc(NC(=O)Nc2ccc3c(c2)N(C)C(=O)CS3)cc1 | 1 | 2 | 12 | -293 | 50* | 120* | -1

Compound activity deposited in PubChem by The Scripps Research Institute Molecular Screening Center.
